Where “and” joins values, the source holds several entries; their conditions need not be identical. Equal entries are not always repeated. The panel holds about 79,000 compounds, 15% with a hit somewhere; the sample as a whole holds those more often. Where a structure was tested more than once in an assay, its records may differ in their call. Calls of active or inactive are those of the source. Rule as the data show it: active = growth inhibition above about 70%; inactive = the rest.
Legend:
[1] = NCI Yeast Anticancer Drug Screen. Data for the rad52 strain (AID 147);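 also: 0% = growth of vehicle-treated control cultures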; conditions: S. cerevisiae rad52 mutant growth inhibition, stronger effect = higher value
Procedure, shortened: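 Growth of repair-deficient yeast cells was compared between compound-treated and vehicle-treated cultures to give percent inhibition.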

[2] = NCI Yeast Anticancer Drug Screen. Data for the wt1 strain (AID 149);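 also: 0% = growth of vehicle-treated wt1 cultures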; conditions: S. cerevisiae wt1 strain (SPY 50644) growth inhibition, stronger effect = higher value
Procedure, shortened: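 Yeast wt1 strain exposed to compounds; growth inhibition measured relative to vehicle-treated controls.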

[3] = NCI Yeast Anticancer Drug Screen. Data for the rad50EPP+ strain (AID 151);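 also: 0% = growth of vehicle-treated control cultures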; conditions: S. cerevisiae rad50 mutant strain, stronger effect = higher value
Procedure, shortened: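 Measured: growth inhibition of rad50EPP+ yeast. Reference: vehicle-treated controls. Screen uses strains with defined genetic alterations in DNA damage repair or cell cycle control.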

[4] = NCI Yeast Anticancer Drug Screen. Data for the mgt1 strain (AID 153); conditions: S. cerevisiae mgt1 mutant growth inhibition, stronger effect = higher value
Procedure, shortened: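 Compounds were applied to mgt1 mutant yeast, and growth was then compared against vehicle-treated control cultures to give percent inhibition.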

[5] = NCI Yeast Anticancer Drug Screen. Data for the rad50 strain (AID 155);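 also: 0% = growth of vehicle-only cultures of the same strain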; conditions: S. cerevisiae rad50 strain growth inhibition, stronger effect = higher value
Procedure, shortened: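 Yeast carrying a defined DNA repair defect were exposed to test compounds, and growth was compared with vehicle-treated controls to give percent inhibition.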

[6] = NCI Yeast Anticancer Drug Screen. Data for the mec2-1 strain (AID 157); conditions: S. cerevisiae mec2-1 strain, stronger effect = higher value
Procedure, shortened: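 Compounds were applied to mec2-1 yeast cells. Their growth was then compared with that of vehicle-treated cultures to give growth inhibition.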

[7] = NCI Yeast Anticancer Drug Screen. Data for the rad14 strain (AID 159);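 also: 0% = growth of vehicle-treated control cultures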; conditions: S. cerevisiae rad14 strain growth inhibition, stronger effect = higher value
Procedure, shortened: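 Yeast cells carrying a defined DNA-repair defect were exposed to compounds, and growth inhibition was calculated relative to vehicle-treated control cultures.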

[8] = NCI Yeast Anticancer Drug Screen. Data for the sgs1 mgt1 strain (AID 161);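 also: 0% = growth of cultures given vehicle only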; conditions: S. cerevisiae sgs1 mgt1 strain, stronger effect = higher value
Procedure, shortened: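 Compounds are added to genetically altered yeast, and growth is compared with cultures given vehicle alone to give percent inhibition.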

[9] = NCI Yeast Anticancer Drug Screen. Data for the cln2 rad14 strain (AID 165);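 also: 0% = growth equal to vehicle treated cultures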; conditions: S. cerevisiae cln2 rad14 strain, stronger effect = higher value
Procedure, shortened: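 Strain: cln2 rad14 yeast, altered in cell cycle control and DNA damage repair. Read-out: growth inhibition vs vehicle.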

[10] = NCI Yeast Anticancer Drug Screen. Data for the bub3 strain (AID 167); conditions: S. cerevisiae bub3 mutant strain, stronger effect = higher value
Procedure, shortened: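 Compounds were applied to a genetically altered yeast strain carrying a cell-cycle control defect. Growth inhibition was scored against vehicle-treated controls.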

[11] = NCI Yeast Anticancer Drug Screen. Data for the wt2 strain (AID 169);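 also: 0% = growth of vehicle-treated yeast cultures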; conditions: S. cerevisiae wt2 strain growth inhibition, stronger effect = higher value
Procedure, shortened: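 Growth of compound-treated yeast is measured and expressed as inhibition relative to vehicle-only controls.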

[12] = NCI Yeast Anticancer Drug Screen. Data for the mlh1 strain (AID 171);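 also: 0% = growth of vehicle-treated control cultures of the same strain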; conditions: S. cerevisiae mlh1 strain growth inhibition, stronger effect = higher value
Procedure, shortened: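 Test agents were incubated with yeast bearing a defined DNA damage repair or cell cycle control alteration; values are growth inhibition normalised to vehicle-treated cultures.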

[13] = NCI Yeast Anticancer Drug Screen. Data for the sgs1 strain (AID 173);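 also: 0% = growth of vehicle-only control cultures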; conditions: S. cerevisiae sgs1 mutant, stronger effect = higher value
Procedure, shortened: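 Strain with an altered DNA repair or cell cycle pathway exposed to compound. Growth then measured. Value = inhibition versus vehicle control.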

[14] = NCI Yeast Anticancer Drug Screen. Data for the mlh1 rad18 strain (AID 175); conditions: S. cerevisiae mlh1 rad18 strain growth inhibition, stronger effect = higher value
Procedure, shortened: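 A repair-deficient yeast strain is exposed to test compound, and growth is scored relative to vehicle-treated controls.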

[15] = NCI Yeast Anticancer Drug Screen. Data for the rad18 strain (AID 177); conditions: S. cerevisiae rad18 mutant growth inhibition, stronger effect = higher value
Procedure, shortened: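 DNA-repair-defective yeast; compound treatment; growth inhibition scored against vehicle.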

[16] = at 5.0 µM (retest, dose inferred, filed as 0.5)
[17] = at 50.0 µM (retest, dose inferred, filed as 5.0)

Measured: growth inhibition

Cc1cc(-c2cc(C)c(O)c(C(C)(C)C)c2)cc(C(C)(C)C)c1O
inactive: [1]; at 1.2 µM -37% | [1]; at 3.7 µM -34% | [1]; at 11.0 µM -17% | [1]; at 33.0 µM 48% | [2]; at 1.2 µM -52% | [2]; at 3.7 µM -49% | [2]; at 11.0 µM -44% | [2]; at 33.0 µM 6% | [3]; at 1.2 µM -35% | [3]; at 3.7 µM -31% | [3]; at 11.0 µM -29% | [3]; at 33.0 µM -25% | [3]; at 100.0 µM -4% | [4]; at 1.2 µM -49% | [4]; at 3.7 µM -51% | [4]; at 11.0 µM -49% | [4]; at 33.0 µM -16% | [4]; at 100.0 µM 57% | [5]; at 1.2 µM -2% | [5]; at 3.7 µM -4% | [5]; [16] 43% and 15% | [5]; at 11.0 µM 11% | [5]; at 33.0 µM 52% | [6]; at 1.2 µM -30% | [6]; at 3.7 µM -23% | [6]; [16] 51% and -6% | [6]; at 11.0 µM -10% | [6]; at 33.0 µM -2% | [6]; at 50.0 µM 65.3% and 61.5% | [6]; at 100.0 µM 55% | [7]; at 1.2 µM -16% | [7]; at 3.7 µM -10% | [7]; at 11.0 µM -23% | [7]; at 33.0 µM 25% | [8]; [16] 10% and 18% | [9]; [16] 52% and -17% | [10]; at 1.2 µM -6% | [10]; at 3.7 µM 5% | [10]; [16] 43% and 5% | [10]; at 11.0 µM 24% | [10]; at 33.0 µM 40% | [10]; at 100.0 µM 65% | [11]; at 1.2 µM -32% | [11]; at 3.7 µM -18% | [11]; at 11.0 µM -17% | [11]; at 33.0 µM 4% | [11]; at 100.0 µM 66% | [12]; at 1.2 µM -44% | [12]; at 3.7 µM -31% | [12]; at 11.0 µM -28% | [12]; at 33.0 µM 9% | [12]; at 100.0 µM 65% | [13]; at 1.2 µM -20% | [13]; at 3.7 µM -8% | [13]; at 11.0 µM -6% | [13]; at 33.0 µM 30% | [13]; at 100.0 µM 59% | [14]; [16] 46% and 3% | [15]; at 1.2 µM -42% | [15]; at 3.7 µM -36% | [15]; at 11.0 µM -26% | [15]; at 33.0 µM 29%
45% (inactive) and 90% (active): [8]; [17]
52% (inactive) and 93% (active): [10]; [17]
active: [1]; at 100.0 µM 75% | [2]; at 100.0 µM 70% | [5]; [17] 98% and 74% | [5]; at 50.0 µM 70.5% and 77.3% | [5]; at 100.0 µM 72% | [6]; [17] 98% and 91% | [7]; at 100.0 µM 72% | [9]; [17] 81% and 91% | [14]; [17] 99% and 92% | [14]; at 50.0 µM 70.5% and 84.8% | [15]; at 100.0 µM 74%
66.3% (inactive) and 80.8% (active): [8]; at 50.0 µM
70.2% (active) and 37.4% (inactive): [10]; at 50.0 µM
77.8% (active) and 65.8% (inactive): [9]; at 50.0 µM

CC1=CC(=C(c2ccc(N)cc2)c2ccc(N)cc2)C=CC1=N
38% (inactive) and 93% (active): [5]; [17]
54% (inactive) and 75% (active): [14]; [17]
active: [1]; at 100.0 µM 91% | [4]; at 100.0 µM 76% | [5]; at 100.0 µM 82% | [6]; [17] 89% and 80% | [6]; at 100.0 µM 73% | [7]; at 100.0 µM 74% | [10]; [17] 90% and 76% | [10]; at 100.0 µM 88% | [11]; at 100.0 µM 94% | [12]; at 100.0 µM 81% | [13]; at 100.0 µM 77% | [15]; at 100.0 µM 81%
inactive: [1]; at 1.2 µM 20% | [1]; at 3.7 µM 49% | [1]; at 11.0 µM 47% | [1]; at 33.0 µM 32% | [2]; at 1.2 µM 0% | [2]; at 3.7 µM -1% | [2]; at 11.0 µM 7% | [2]; at 33.0 µM 2% | [2]; at 100.0 µM 19% | [3]; at 1.2 µM 15% | [3]; at 3.7 µM 22% | [3]; at 11.0 µM 20% | [3]; at 33.0 µM 29% | [3]; at 100.0 µM 51% | [4]; at 1.2 µM -9% | [4]; at 3.7 µM 1% | [4]; at 11.0 µM -8% | [4]; at 33.0 µM 4% | [5]; at 1.2 µM -2% | [5]; at 3.7 µM 17% | [5]; [16] 21% and 1% | [5]; at 11.0 µM 17% | [5]; at 33.0 µM 7% | [5]; at 50.0 µM 32.7% and 35.3% | [6]; at 1.2 µM 7% | [6]; at 3.7 µM 2% | [6]; [16] 14% and -7% | [6]; at 11.0 µM -1% | [6]; at 33.0 µM -6% | [6]; at 50.0 µM 58.7% and 12.3% | [7]; at 1.2 µM -9% | [7]; at 3.7 µM 0% | [7]; at 11.0 µM -4% | [7]; at 33.0 µM -4% | [8]; [16] 15% and 2% | [8]; [17] 30% and 50% | [8]; at 50.0 µM 59.5% and 48.1% | [9]; [16] 1% and -1% | [9]; [17] 42% and 61% | [9]; at 50.0 µM 34% and -84.5% | [10]; at 1.2 µM -12% | [10]; at 3.7 µM 8% | [10]; [16] 18% and -1% | [10]; at 11.0 µM 8% | [10]; at 33.0 µM 12% | [10]; at 50.0 µM 58.8% and 24.9% | [11]; at 1.2 µM -18% | [11]; at 3.7 µM -13% | [11]; at 11.0 µM -12% | [11]; at 33.0 µM -6% | [12]; at 1.2 µM 1% | [12]; at 3.7 µM -4% | [12]; at 11.0 µM 1% | [12]; at 33.0 µM -3% | [13]; at 1.2 µM 11% | [13]; at 3.7 µM 18% | [13]; at 11.0 µM 4% | [13]; at 33.0 µM 11% | [14]; [16] 9% and -3% | [14]; at 50.0 µM 66% and 61.9% | [15]; at 1.2 µM 6% | [15]; at 3.7 µM 4% | [15]; at 11.0 µM -22% | [15]; at 33.0 µM 9%
